A selection: hits, their analogues and other compounds. The true share with any hit is near 18%.
HepG2 tox – counter-screen for TGF-b inhibitors: cytotoxicity in HepG2 cells; HepG2 CAGA-GFP viability, ATP luminescence, 18 h; Potency, µM (highest dose often 46.1 µM), for inactives: top-dose activity change, negative = cytotoxicity, actives largely listed as cytotoxic; 410,000 compounds, 0.76% hits; note: potency is the fitted concentration of half-maximal effect
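HepG2 CAGA-GFP cells (1000/well, DMEM with 1% FBS) received compound, then TGF-beta at 500 pg/mL final, and were incubated 18 hours at 37 degrees C. Viability was read by CellTiter-Glo luminescence. Media-only wells were set as complete cell-killing and DMSO as no toxicity.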
TDP1 block – inhibitors of human tyrosyl-DNA phosphodiesterase TDP1. Q9NUW8. recombinant TDP1, AlphaScreen DNA substrate cleavage. Potency, µM (top dose mostly 130 µM), for the others: at the highest dose activity change, negative = inhibition, most hits filed as inhibitors. 350,000 compounds, 0.28% hits. AID 485290; note: potency is the fitted concentration of half-maximal effect; % is set by controls: 0 for no effect and ±100 for the full control effect; nearly all actives have a fitted effect of over 40% in size
Target sequence (Q9NUW8 whole entry, looked up): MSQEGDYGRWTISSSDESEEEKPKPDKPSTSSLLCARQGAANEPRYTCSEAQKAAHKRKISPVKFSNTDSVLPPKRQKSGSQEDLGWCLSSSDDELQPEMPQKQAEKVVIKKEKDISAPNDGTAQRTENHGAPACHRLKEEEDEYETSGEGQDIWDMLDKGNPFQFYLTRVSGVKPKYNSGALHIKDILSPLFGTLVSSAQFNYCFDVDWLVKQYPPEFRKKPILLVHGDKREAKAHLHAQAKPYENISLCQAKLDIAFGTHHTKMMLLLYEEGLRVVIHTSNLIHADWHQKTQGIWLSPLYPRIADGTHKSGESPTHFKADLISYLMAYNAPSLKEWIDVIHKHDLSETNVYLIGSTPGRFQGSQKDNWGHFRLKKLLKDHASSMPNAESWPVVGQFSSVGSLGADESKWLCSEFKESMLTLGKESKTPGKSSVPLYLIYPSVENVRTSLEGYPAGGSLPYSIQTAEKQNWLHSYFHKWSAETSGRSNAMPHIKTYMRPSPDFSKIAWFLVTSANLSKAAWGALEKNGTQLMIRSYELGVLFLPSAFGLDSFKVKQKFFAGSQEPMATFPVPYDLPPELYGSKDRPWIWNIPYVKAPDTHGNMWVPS
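Here, a 5' biotin and 3' phosphotyrosine-FITC DNA oligonucleotide reports Tdp1 activity: intact substrate bridges AlphaScreen beads, while cleavage leaves a 3' phosphate and drops signal. All incubations at room temperature.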
IL1B secr inh – inflammasome signaling inhibition, IL-1 beta readout; THP-1 LPS/ATP IL-1B secretion, AlphaLISA, 16 h; hits give low values; activity change, % at 57.5 µM; 360,000 compounds, 4.7% hits; AID 743279; in the data active = activity change below about -50%; inconclusive = mostly about -30% to -49%; note: % is set by controls: 0 for no effect and ±100 for the full control effect
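Secreted IL-1B measured by AlphaLISA bead assay after 16 h compound exposure of THP-1 cells; compounds (final up to 57.5 uM) added 1 h before LPS (250 ng/mL) and ATP (1.25 mM) stimulation; lower signal means less secretion.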
DT40 TDP1 no CPT – qHTS for Inhibitors of human tyrosyl-DNA phosphodiesterase 1 (TDP1): qHTS in cells in absence of CPT. DT40 Tdp1-/- hTDP1 cells, no CPT, ATP luminescence, 48 h. Potency, µM (top dose mostly 46.2 µM), without a hit: top-dose activity change, negative = growth inhibition, usual class: inhibitors. 420,000 compounds, 15% hits. AID 686978, 2013; note: potency is the fitted concentration of half-maximal effect; % is set by controls: 0 for no effect and ±100 for the full control effect; nearly all actives have a fitted effect of over 55% in size
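Chicken DT40 Tdp1-/- cells stably complemented with human TDP1 were seeded at 400 cells/well with DMSO in place of 20 nM camptothecin. After compound pinning, cells grew at least 48 hr at 37 °C; viability read by CellTiter-Glo luminescence.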
TGFb inhibitor – inhibitors of TGF-b signaling. HepG2 CAGA-GFP TGF-b/SMAD3 reporter, GFP fluorescence, 18 h; TGF-beta stimulated, 500 pg/mL final. Potency, µM (highest dose often 46.1 µM), for the others: at the top dose activity, negative = inhibition, most hits filed as inhibitors. 410,000 compounds, 1.2% hits. AID 588855; note: potency is the fitted concentration of half-maximal effect; % is set by controls: 0 for no effect and ±100 for the full control effect; nearly all actives have a fitted effect of over 65% in size
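Inhibition of TGF-beta-driven CAGA-GFP reporter expression in HEPG2 cells is measured by cellular GFP fluorescence after 18 h stimulation with 500 pg/mL recombinant TGF-beta in 1% FBS medium at 37 degrees C.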
DT40 TDP1 CPT – DT40-hTDP1 cell growth loss with CPT; Potency, µM (top dose mostly 46.2 µM), for the others: at the top dose activity change, negative = growth inhibition, hits mostly inhibitors; 420,000 compounds, 12% hits; chicken DT40 Tdp1-/-;hTDP1 cells + 20 nM CPT, ATP luminescence, 48 h; note: potency is the fitted concentration of half-maximal effect; % is set by controls: 0 for no effect and ±100 for the full control effect; nearly all actives have a fitted effect of over 55% in size
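Chicken DT40 Tdp1-/- cells stably complemented with human TDP1 were seeded at 400 cells/well in medium containing 20 nM camptothecin, exposed to pin-transferred compounds, and grown at 37 °C for at least 48 hr. Viability was read as ATP luminescence.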
Numbers without * were called inactive; i = inactive; ? = inconclusive; . = no result shown; [ ] = dose if it differs, or a comment. Unless noted, calls come from the whole dose curve; as a rule, active = well fitted curve in the direction sought with a large enough effect; inconclusive = small, poorly fitted or top-dose-only effect, or another doubt; inactive = no such curve, though single readings can be large; an effect the other way counts as inactive or inconclusive.

SMILES	HepG2 tox	TDP1 block	IL1B secr inh	DT40 TDP1 no CPT	TGFb inhibitor	DT40 TDP1 CPT
CN(C)/C=C/C(=O)c1ccc(Cl)c([N+](=O)[O-])c1	-80%	9%	-96*	?	-3%	-8%
COc1ccc(/C=C/c2ccc3ccccc3n2)c(OC)c1	-64%	.	.	11µM*	1%	16µM*
CS(=O)(=O)c1cccc(C(=O)Nc2ccc(-c3nc4ccccc4[nH]3)cc2)c1	-23%	2%	-4	7.3µM*	?	8.2µM*
COc1cc(-c2noc(-c3ccc(N4CCOCC4)c([N+](=O)[O-])c3)n2)cc(OC)c1OC	-19%	6%	.	5.2µM*	-39%	?
COc1cccc(N(CC(=O)N2CCN(Cc3ccccc3)CC2)S(C)(=O)=O)c1	-3%	.	7	-24%	5%	-21%
CNc1nc(-c2ccccc2Cl)nc2ccccc12	.	.	.	-23%	.	-17%
COCC1CCN(C(=O)c2cc(COc3ccc(C)c(C)c3)on2)C1 (stereo not given)	0%	2%	i	-11%	3%	-25%
CCOc1ccc2ccccc2c1/C=N/NC(=O)c1ccc(C)nc1	-6%	.	-2	?	0%	4%
CCOC(=O)c1ccccc1NC(=O)N1CCOc2ccc(Cl)cc21	-25%	8%	.	?	-18%	?
Cc1cccc(NS(=O)(=O)c2ccc(C)c(C(=O)N(C)C3CCN(C)CC3)c2)c1	5%	1%	5	5%	0%	5%
COc1ccc(C(C(=O)NC2CCCC2)N(Cc2cccnc2)C(=O)c2snc(C(N)=O)c2N)cc1OC (stereo not given)	6%	.	46	8%	10%	13%
Cc1cc(C)cc(NC(=O)C2CCN(c3nnc(-n4c(C)ccc4C)s3)CC2)c1	-14%	5%	.	?	.	-75%
COc1ccc(/C=N/OCC(=O)NC(c2ccccc2)c2ccccc2)cc1OC	-21%	-3%	0	6.5µM*	?	5.2µM*
CC(C)Oc1ccc(CNC(=O)c2ccc(Cn3c(=O)c4cccn4c4cccnc43)cc2)cc1	-7%	-3%	.	0.46µM*	-2%	?
Cc1ccc(S(=O)(=O)N2C(c3ccc(Cl)c(Cl)c3)CC=C(C(=O)O)C2c2cccc(Cl)c2)cc1 (stereo not given)	.	.	6	?	.	?
CC(C)(C)c1ccc(C(=O)O/N=C(\N)c2ccccc2)cc1	-8%	.	7	13µM*	27%	?
O=C(/C=C/c1ccc(O)c([N+](=O)[O-])c1)c1ccc2ccccc2c1	-19%	.	-20	23µM*	?	18µM*
CCOc1ccccc1C(=O)OCC(=O)NCCNC(=O)COC(=O)c1ccccc1OCC	-2%	5%	i	-4%	-1%	-1%
CC1C=CCC2C(=O)N(c3cccc(C(=O)Nc4ccc(Br)cc4)c3)C(=O)C12 (stereo not given)	-38%	-2%[56.1 µM]	?	-25%	?	-28%
O=C(Nc1ccccc1N1CCN(C(=O)c2ccc(Cl)cc2)CC1)c1cc(Br)ccc1Cl	-17%	2%	-12	15µM*	43%	?
CCCCOc1ccc(-c2cc(C(=O)NNC(=S)NCC)c3ccccc3n2)cc1	8.9µM*	11%	?	21µM*	?	23µM*
COc1ccc(C(C)(NC(C)=O)c2nc(-c3ccc(F)c(Cl)c3)cs2)cc1 (stereo not given)	-24%	.	-27	23µM*	9%	18µM*
COC(=O)c1ccc(C(=O)NCC2Cc3cccc(-c4ccc(C(=O)OC)cn4)c3O2)cc1 (stereo not given)	.	.	.	-26%	.	?
COC(=O)N1CCC2(CCCN(c3ccc(-c4ccccc4)cc3)C2)CC1	.	.	.	?	.	-2%
COc1ccc(OC)c(C2=NOC(C(=O)NCCN3CCOCC3)C2)c1 (stereo not given)	-7%	6%	0	-4%	-6%	3%
SMILES	HepG2 tox	TDP1 block	IL1B secr inh	DT40 TDP1 no CPT	TGFb inhibitor	DT40 TDP1 CPT
CC(C)c1ccc(/C=C(\C#N)c2nc(-c3ccc(O)cc3)cs2)cc1	18µM*	-1%[12.3 µM]	.	2.6µM*	?	3.3µM*
O=[N+]([O-])c1ccc(-c2csc(NN=C3CCCC3)n2)cc1	-27%	-3%	?	10µM*	?	4.1µM*
COC(=O)C(Cc1ccccc1)NC(=O)C(N)CC(=O)O (stereo not given)	.	6%	.	.	.	.
Cc1ccc(C(C)C)c(OCCN)c1	-4%	-2%	-11	?	-8%	-29%
COc1ccc(CN(C)C(=O)c2cccc(S(=O)(=O)N3CCCc4ccccc43)c2)c(OC)c1OC	-16%	.	-13	21µM*	?	18µM*
O=[N+]([O-])c1ccc2c(c1)-c1ccccc1C2O (stereo not given)	65%	.	?	13µM*	36%	?
COc1cccc(C2c3[nH]c4ccccc4c3C[C@H]3C(=O)N(c4ccccc4C(=O)NCCCN4CCOCC4)C(=O)N23)c1 (stereo not given in full)	-7%	.	28	13µM*	-6%	12µM*
C#CCSc1nnc(CSc2nc3ccccc3s2)n1-c1ccccc1	-5%	2%	?	18µM*	0%	?
CC(=O)N1CCc2c(sc3c2c(=O)n(CCc2ccccc2)c(=O)n3Cc2ccccc2C)C1	-45%	4%	.	16µM*	?	15µM*
Cc1ccc(S(=O)(=O)N(C)C)cc1NC(=O)COC(=O)/C=C/c1ccc2ccccc2n1	-21%	.	-106*	?	-24%	?
O=C(NCCN1CCOCC1)c1ccccc1N1C(=O)[C@@H]2Cc3c([nH]c4ccccc34)C(c3ccccc3)N2C1=O (stereo not given in full)	-8%	.	-6	?	8%	?
CC1C(=O)N(Cc2cn(CC3CCCCC3)nn2)CCS(=O)(=O)N1Cc1ccc(-c2cccc(CO)c2)cc1 (stereo not given)	-24%	.	11	23µM*	?	15µM*
O=C(Nc1ccc(Cl)cc1)N1CCC(c2nc(-c3ccc(F)cc3)no2)CC1	-9%	-3%	?	11µM*	?	10µM*

Screening data as filed in PubChem BioAssay.
